# According to PubChem BioAssay (NCATS):
# A number with no mark means an inactive call. Results filed as inconclusive are left out. Entries that show only a call come without a potency. The source made the active and inactive calls. Unless noted, calls follow the shape of the dose curve; as a rule, active = well fitted curve in the direction sought with a large enough effect; inconclusive = small, poorly fitted or top-dose-only effect, or another doubt; inactive = no such curve, though single readings can be large; an effect the other way counts as inactive or inconclusive.
# What was measured:
# [1] = target: Rap guanine nucleotide exchange factor 3 (Homo sapiens) (UniProt O95398); test: Confirmatory qHTS for antagonist of cAMP-regulated guanine nucleotide exchange factor 3 (EPAC1) (AID 1645880); details: EPAC1 Rap1B-BODIPY-GDP exchange, fluorescence; activity, negative = inhibition: at 115 µM (top of the series); also: nearly all actives have a fitted effect of over 55% in size; also: potency is read from the fitted curve at half-maximal effect
# Chain of Rap guanine nucleotide exchange factor 3 (Homo sapiens) (O95398 whole entry, looked up): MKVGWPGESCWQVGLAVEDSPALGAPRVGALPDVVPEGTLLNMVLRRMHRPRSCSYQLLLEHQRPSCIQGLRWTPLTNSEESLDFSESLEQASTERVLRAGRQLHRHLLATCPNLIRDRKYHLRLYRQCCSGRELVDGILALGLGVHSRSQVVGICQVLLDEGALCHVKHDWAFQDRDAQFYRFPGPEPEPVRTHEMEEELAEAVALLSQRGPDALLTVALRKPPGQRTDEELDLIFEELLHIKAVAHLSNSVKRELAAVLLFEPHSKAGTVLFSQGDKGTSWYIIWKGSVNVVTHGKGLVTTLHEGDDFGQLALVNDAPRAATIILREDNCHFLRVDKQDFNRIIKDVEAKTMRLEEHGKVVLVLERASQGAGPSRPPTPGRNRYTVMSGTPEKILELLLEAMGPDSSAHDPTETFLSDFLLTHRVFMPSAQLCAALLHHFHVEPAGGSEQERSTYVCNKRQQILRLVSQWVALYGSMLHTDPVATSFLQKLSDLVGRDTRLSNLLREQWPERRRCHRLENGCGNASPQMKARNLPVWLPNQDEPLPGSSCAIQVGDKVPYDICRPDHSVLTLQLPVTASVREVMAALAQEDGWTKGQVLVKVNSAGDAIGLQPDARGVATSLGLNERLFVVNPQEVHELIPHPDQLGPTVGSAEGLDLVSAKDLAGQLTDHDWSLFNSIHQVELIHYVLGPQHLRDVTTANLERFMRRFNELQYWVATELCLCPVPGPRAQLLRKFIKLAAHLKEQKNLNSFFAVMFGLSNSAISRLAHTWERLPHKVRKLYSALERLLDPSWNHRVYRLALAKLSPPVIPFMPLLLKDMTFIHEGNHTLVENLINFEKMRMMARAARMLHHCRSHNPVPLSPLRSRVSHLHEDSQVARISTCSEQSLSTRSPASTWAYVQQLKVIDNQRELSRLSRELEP
# Procedure, shortened: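 Released BODIPY-GDP fluoresces less than Rap1-bound BODIPY-GDP; the signal is followed at 480/540 nm at 5-min intervals over 30 min, after 5 min at room temperature. Reactions contain 100 nM EPAC1, 250 nM RAP1B-BODIPY-GDP and 50 uM GDP; results are normalized to ATA and DMSO.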
# [2] = target: Rap guanine nucleotide exchange factor 4 (Homo sapiens) (UniProt Q8WZA2); test: Confirmatory qHTS for antagonist of cAMP-regulated guanine nucleotide exchange factor 4 (EPAC2) (AID 1645885); also: nearly all actives have a fitted effect of over 25% in size; also: potency is read from the fitted curve at half-maximal effect
# Chain of Rap guanine nucleotide exchange factor 4 (Homo sapiens) (Q8WZA2 whole entry, looked up): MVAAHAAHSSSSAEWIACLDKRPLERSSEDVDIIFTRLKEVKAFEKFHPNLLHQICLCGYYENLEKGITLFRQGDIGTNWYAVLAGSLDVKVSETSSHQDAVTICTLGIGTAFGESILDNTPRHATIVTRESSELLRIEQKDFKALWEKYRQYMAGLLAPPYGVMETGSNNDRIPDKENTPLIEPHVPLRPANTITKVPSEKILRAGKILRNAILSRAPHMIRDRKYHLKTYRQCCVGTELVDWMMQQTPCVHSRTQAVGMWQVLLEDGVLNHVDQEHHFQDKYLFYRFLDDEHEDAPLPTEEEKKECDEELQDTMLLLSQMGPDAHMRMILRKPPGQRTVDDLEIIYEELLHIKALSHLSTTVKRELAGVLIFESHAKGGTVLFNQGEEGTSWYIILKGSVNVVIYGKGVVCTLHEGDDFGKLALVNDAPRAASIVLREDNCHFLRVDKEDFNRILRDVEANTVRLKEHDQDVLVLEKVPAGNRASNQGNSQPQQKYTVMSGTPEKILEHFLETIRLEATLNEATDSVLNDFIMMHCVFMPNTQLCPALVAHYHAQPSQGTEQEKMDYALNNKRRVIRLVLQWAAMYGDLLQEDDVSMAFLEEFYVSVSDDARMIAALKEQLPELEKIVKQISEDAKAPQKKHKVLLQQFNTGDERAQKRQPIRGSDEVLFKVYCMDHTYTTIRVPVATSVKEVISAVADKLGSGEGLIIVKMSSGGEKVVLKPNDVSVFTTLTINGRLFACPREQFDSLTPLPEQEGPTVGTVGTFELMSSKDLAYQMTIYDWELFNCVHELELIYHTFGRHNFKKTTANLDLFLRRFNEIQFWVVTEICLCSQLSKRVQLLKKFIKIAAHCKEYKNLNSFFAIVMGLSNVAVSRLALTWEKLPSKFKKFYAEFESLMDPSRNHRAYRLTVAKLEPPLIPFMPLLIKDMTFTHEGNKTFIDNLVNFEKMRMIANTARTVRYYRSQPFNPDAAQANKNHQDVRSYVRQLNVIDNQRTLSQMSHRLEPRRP
# [3] = target: Rap guanine nucleotide exchange factor 3 (Homo sapiens) (UniProt O95398); test: Counterscreen qHTS for antagonist of cAMP-regulated guanine nucleotide exchange factor 3 (EPAC1) (AID 1645888)
# Procedure, shortened: (§1)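 Rap1B–BODIPY-GDP (250 nM) with 50 uM GDP; compounds pin-transferred to 9.74 nM–152 uM final (activator) or from 7.32 nM upwards (inhibitor). Fluorescence Ex/Em 480/540 nm read at 5 and 30 min, then after adding cAMP or buffer, at room temperature.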
# [4] = target: Rap guanine nucleotide exchange factor 3 (Homo sapiens) (UniProt O95398); test: Counterscreen qHTS for agonist of cAMP-regulated guanine nucleotide exchange factor 3 (EPAC1) (AID 1645889); also: nearly all actives have a fitted effect of over 40% in size; also: potency is read from the fitted curve at half-maximal effect
# Procedure, shortened: as §1
# [5] = target: Tumor susceptibility gene 101 protein (Homo sapiens) (UniProt Q99816); test: qHTS Assay for Iinhibitors of HIV-1 Budding by Blocking the Interaction of PTAP/TSG101: Hit Validation (AID 651600); also: nearly all actives have a fitted effect of over 70% in size; also: potency is read from the fitted curve at half-maximal effect
# Chain of Tumor susceptibility gene 101 protein (Homo sapiens) (Q99816 whole entry, looked up, the tested form may be a part): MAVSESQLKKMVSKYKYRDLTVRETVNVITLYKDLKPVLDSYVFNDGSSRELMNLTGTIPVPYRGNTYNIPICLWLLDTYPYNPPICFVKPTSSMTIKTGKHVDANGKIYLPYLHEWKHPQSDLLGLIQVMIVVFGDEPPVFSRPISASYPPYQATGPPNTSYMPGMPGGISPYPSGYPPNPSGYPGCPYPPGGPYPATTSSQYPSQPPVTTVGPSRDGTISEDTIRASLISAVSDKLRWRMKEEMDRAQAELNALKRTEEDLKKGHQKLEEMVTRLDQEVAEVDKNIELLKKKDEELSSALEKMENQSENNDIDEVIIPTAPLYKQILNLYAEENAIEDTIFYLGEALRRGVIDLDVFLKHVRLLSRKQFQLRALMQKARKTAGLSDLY
# Procedure, shortened: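 Compounds are added to the Tsg101 binding domain (10 uM final) in pH 7.5 HEPES buffer. FITC-PTAP peptide follows at 50 nM final. After 20 min at r.t., polarized FITC emission is measured.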
# [6] = AP1 Signaling Pathway (AID 357; active = well fitted curve in either direction with a large enough effect, not every such curve was filed as active;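 also: ME-180 reporter cells stimulated with EGF at its EC50 level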); details: ME-180 (cervical carcinoma) AP-1-bla reporter, EGF-induced, beta-lactamase ratio, 5 h; at 7.69 µM (top of the series) unless noted
# Procedure, shortened: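 In this screen, ME-180 cells in Opti-MEM with 0.5% dialyzed FBS received EC50 EGF and compound titrations for 5 h. AP-1 reporter beta-lactamase was detected via CCF4 ratio, giving AC50 for positive and negative modulators.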
# [7] = target: Cytochrome P450 1A2 (Homo sapiens) (UniProt P05177); test: p450-cyp1a2 (AID 410; calls by dose curve; also: potency is read from the fitted curve at half-maximal effect)
# Chain of Cytochrome P450 1A2 (Homo sapiens) (P05177 whole entry, looked up): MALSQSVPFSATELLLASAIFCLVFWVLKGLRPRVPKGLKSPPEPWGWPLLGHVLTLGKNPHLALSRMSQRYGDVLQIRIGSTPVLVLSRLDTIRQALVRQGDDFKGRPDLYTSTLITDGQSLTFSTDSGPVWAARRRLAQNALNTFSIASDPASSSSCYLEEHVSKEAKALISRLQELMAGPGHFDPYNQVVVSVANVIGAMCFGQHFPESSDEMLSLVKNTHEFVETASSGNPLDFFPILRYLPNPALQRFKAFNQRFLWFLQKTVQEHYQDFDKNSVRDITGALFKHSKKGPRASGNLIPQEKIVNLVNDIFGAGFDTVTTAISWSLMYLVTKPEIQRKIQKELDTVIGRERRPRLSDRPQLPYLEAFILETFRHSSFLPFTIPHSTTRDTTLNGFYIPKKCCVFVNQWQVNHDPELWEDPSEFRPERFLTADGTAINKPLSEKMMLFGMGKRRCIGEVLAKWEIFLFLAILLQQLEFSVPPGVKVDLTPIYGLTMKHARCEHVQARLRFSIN
# Procedure, shortened: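 Luminescent demethylation readout: Luciferin-ME (100uM, equal to Km) turned over by 20nM CYP1A2 for 60 min at room temperature after NADPH regeneration addition, following 10 min compound preincubation. Normalization used 57 uM furafylline as full inhibition.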
# [8] = NFAT Signaling Pathway (AID 444; active = well fitted curve in either direction with a large enough effect, not every such curve was filed as active;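 also: carbachol stimulus at about its EC50 of 1 µM final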); details: Jurkat NFAT-bla M1, carbachol, beta-lactamase ratio, 5 h; at 7.69 µM (top of the series) unless noted
# Procedure, shortened: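 Jurkat cells with NFAT-driven β-lactamase reporter and co-expressed M1 receptor, stimulated with carbachol (final 1 uM, ~EC50), compound titration, 5 h at 37 °C. CCF4 loaded 1 h at RT; 460/530 nm ratio gave %activity and AC50.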
# [9] = Stat Signaling Pathway (AID 446; active = well fitted curve in either direction with a large enough effect, not every such curve was filed as active;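 also: ME-180 cervical cancer cells given 40 pM IL-6 alongside compound; SIE-controlled beta-lactamase reporter measured as 460/530 nm FRET emission ratio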)
# Procedure, shortened: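 Normalization used AC90 stimulation (300 pM IL-6) and AC90 inhibition (125 nM pan-JAK inhibitor at 40 pM IL-6). The underlying signal is SIE-driven beta-lactamase in ME-180 cells after 5 h IL-6 exposure with compound.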
# [10] = target: Glucocorticoid receptor (Homo sapiens) (UniProt P04150); test: GR-GFP Redistribution (AID 450;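 active = compounds whose dose series gives a full or clear partial fitted curve of increased nuclear translocation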; also: potency is read from the fitted curve at half-maximal effect); details: U2OS GR-GFP nuclear translocation, laser cytometry, 2 h
# Chain of Glucocorticoid receptor (Homo sapiens) (P04150 whole entry, looked up, the tested form may be a part): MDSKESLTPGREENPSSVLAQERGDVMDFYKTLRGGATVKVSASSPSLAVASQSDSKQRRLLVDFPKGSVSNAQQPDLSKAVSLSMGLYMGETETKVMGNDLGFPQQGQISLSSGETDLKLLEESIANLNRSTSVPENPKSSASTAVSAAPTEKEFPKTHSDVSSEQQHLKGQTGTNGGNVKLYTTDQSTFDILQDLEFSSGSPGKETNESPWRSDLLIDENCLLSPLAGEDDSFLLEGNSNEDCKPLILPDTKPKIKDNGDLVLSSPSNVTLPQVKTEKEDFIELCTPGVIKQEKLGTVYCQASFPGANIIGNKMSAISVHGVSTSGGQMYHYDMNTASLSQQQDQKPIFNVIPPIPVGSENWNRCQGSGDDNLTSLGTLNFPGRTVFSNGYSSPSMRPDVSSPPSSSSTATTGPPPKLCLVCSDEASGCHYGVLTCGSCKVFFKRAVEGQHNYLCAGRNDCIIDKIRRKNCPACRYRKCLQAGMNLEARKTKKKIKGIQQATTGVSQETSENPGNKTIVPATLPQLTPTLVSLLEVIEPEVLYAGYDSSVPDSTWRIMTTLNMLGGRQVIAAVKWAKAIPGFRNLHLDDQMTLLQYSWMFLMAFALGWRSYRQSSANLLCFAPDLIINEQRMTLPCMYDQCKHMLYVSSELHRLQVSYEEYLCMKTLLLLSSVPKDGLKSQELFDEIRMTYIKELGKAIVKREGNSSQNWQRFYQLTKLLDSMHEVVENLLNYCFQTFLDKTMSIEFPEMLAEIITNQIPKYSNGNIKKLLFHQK
# [11] = target: Glucocorticoid receptor (Homo sapiens) (UniProt P04150); test: GR-EFC Redistribution (AID 451; calls by dose curve; also: potency is read from the fitted curve at half-maximal effect); details: CHO-K1 GR-EFC translocation, beta-gal luminescence, 2 h
# Procedure, shortened: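 CHO-K1 cells expressing nuclear EA and GR-ED fragments of b-gal; compounds titrated up to 46 uM final, 2 h at 37 C. GR nuclear translocation read as complemented b-gal luminescence after 1 h RT detection.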
# [12] = target: Mitogen-activated protein kinase 10 (Mus musculus) (UniProt Q61831); test: JNK3 AlphaScreen Assay (AID 530; active = well fitted curve in either direction with a large enough effect, not every such curve was filed as active;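 also: kinase came from lysate of stimulated human HepG2 cells; signal reports phosphorylation of biotinylated GST-cJun 1-79 at Ser73 with 10 µM ATP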)
# Procedure, shortened: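 Activity was read by AlphaScreen after JNK3-containing HepG2 lysate (cytokine pre-activated) phosphorylated biotinylated GST-cJun with 10 uM ATP at room temperature. Phospho-Ser73 cJun antibody with Protein-A acceptor beads provided detection.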
# [13] = target: Cytochrome P450 3A4 (Homo sapiens) (UniProt P08684); test: qHTS Assay for Inhibitors and Substrates of Cytochrome P450 3A4 (AID 884); also: potency is read from the fitted curve at half-maximal effect; nearly all actives have a fitted effect of over 50% in size
# Chain of Cytochrome P450 3A4 (Homo sapiens) (P08684 whole entry, looked up): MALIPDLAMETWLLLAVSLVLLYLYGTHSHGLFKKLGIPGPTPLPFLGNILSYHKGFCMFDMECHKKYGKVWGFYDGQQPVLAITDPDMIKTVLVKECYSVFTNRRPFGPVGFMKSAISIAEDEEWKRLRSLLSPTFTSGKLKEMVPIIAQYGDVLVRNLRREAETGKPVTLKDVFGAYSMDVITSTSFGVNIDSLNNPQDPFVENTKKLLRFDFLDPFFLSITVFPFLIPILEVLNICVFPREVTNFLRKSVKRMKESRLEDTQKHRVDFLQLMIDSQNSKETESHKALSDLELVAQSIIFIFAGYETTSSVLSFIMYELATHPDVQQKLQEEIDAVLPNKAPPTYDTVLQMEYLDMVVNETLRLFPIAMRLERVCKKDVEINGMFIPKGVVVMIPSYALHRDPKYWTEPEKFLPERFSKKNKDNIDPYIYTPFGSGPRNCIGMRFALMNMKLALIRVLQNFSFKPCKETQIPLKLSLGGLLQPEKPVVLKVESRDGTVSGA
# Procedure, shortened: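 Luminescent readout of luciferin produced by CYP3A4 (20 nM) dealkylation of Luciferin-PPXE, 25 uM (its KM). NADPH-driven reaction ran 60 min at RT after 10 min compound preincubation; data scaled to 57 uM ketoconazole as 100% inhibition.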
# [14] = target: Cytochrome P450 3A4 (Homo sapiens) (UniProt P08684); test: qHTS Assay for Activators of Cytochrome P450 3A4 (AID 885); also: nearly all actives have a fitted effect of over 65% in size
# Procedure, shortened: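 Human CYP3A4 dealkylates Luciferin-PPXE to luciferin, which luciferase detection converts to light. Substrate was at its KM (25uM), buffer 200mM KPO4, reaction 60 min at RT.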
# [15] = target: Cytochrome P450 2D6 (Homo sapiens) (UniProt P10635); test: qHTS Assay for Inhibitors and Substrates of Cytochrome P450 2D6 (AID 891); also: potency is read from the fitted curve at half-maximal effect; nearly all actives have a fitted effect of over 60% in size
# Procedure, shortened: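 Luminescent read-out of luciferin formed by 5 nM human CYP2D6 demethylating 30 uM Luciferin-ME EGE (Km level) over 60 min at room temperature after NADPH regeneration addition. Data normalized to full inhibition by 1.43 uM quinidine.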
# [16] = target: Dual specificity protein kinase CLK4 (Homo sapiens) (UniProt Q9HAZ1); test: qHTS Assay for Inhibitors of CDC-like Kinase 4 (ADP-FP Assay) (AID 1795);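 also: recombinant human CLK4 phosphorylating RS repeat peptide at 1 µM ATP; nearly all actives have a fitted effect of over 60% in size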
# Procedure, shortened: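 Clk4 6.25 nM; RS peptide 100 uM; ATP 1 uM; 25 mM Tris pH 7.5, 10 mM MgCl2; 1 h reaction. ADP detected via antibody/orange tracer FP displacement; TG003 positive control.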
# [17] = target: Lysosomal acid glucosylceramidase (Homo sapiens) (UniProt P04062); test: Glucocerebrosidase-p2 (AID 348; in the data active = potency below about 10 µM; also: potency is read from the fitted curve at half-maximal effect); details: purified GBA, blue fluorogenic substrate, 40 min
# Chain of Lysosomal acid glucosylceramidase (Homo sapiens) (P04062 whole entry, looked up): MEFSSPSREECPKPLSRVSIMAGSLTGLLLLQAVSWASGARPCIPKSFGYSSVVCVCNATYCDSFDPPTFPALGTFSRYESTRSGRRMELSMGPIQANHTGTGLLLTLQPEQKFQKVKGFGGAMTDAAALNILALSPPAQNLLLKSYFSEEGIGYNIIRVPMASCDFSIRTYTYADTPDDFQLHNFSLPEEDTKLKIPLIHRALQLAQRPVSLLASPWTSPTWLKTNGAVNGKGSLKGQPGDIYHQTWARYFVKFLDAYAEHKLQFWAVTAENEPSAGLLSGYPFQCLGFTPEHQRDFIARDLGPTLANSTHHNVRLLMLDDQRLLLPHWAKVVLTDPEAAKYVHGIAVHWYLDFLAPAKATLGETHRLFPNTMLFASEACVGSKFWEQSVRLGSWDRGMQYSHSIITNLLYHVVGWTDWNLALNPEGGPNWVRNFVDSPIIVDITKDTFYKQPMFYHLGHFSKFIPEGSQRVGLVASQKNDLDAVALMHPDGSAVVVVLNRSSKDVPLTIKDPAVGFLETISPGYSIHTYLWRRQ
# Procedure, shortened: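 Normal human glucocerebrosidase (0.2 nM) with blue fluorogenic substrate (80 uM final) in citrate/phosphate pH 5.9 with 10mM sodium taurocholate, 0.01% tween-20; 40 min RT, NaOH/glycine stop; fluorescence Ex 365/Em 440; AC50 from a titration from 0.6 nM upwards.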
# [18] = target: Cytochrome P450 2C9 (Homo sapiens) (UniProt P11712); test: qHTS Assay for Inhibitors and Substrates of Cytochrome P450 2C9 (AID 883); also: nearly all actives have a fitted effect of over 60% in size
# Procedure, shortened: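 Human CYP2C9 (10nM) with Luciferin-H at 100uM (its KM) in 25mM KPO4; compound preincubated 10 min at 37C, then NADPH regeneration for 60 min at 37C. Luciferin read by luminescence after detection reagent; normalized to 57uM sulphaphenazole as full inhibition.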
compound,measurement,setting,value
CC1CC1c1ccc(/C=C(\C#N)C(=O)Nc2cc(Cl)ccc2Cl)o1 (stereo not drawn),Potency,[1],inactive
same,Potency,[2],inactive
same,Potency,[3],inactive
same,Potency,[4],inactive
CCOC(=O)c1cc(C)sc1NC(=O)CSC1=NCCS1,Potency,[1],inactive
same,Potency,[2],inactive
same,Potency,[3],inactive
Cc1ccc(N=Cc2c(O)n(-c3nccs3)c(=O)c3ccccc23)c(C)c1,Potency,[1],inactive
same,Potency,[2],inactive
same,"activity change, negative = inhibition",[3],7.45% [at 30.8 µM]
CC[n+]1ccc(/C=C/c2c[nH]c3ccccc23)cc1,Potency,[1],inactive
same,Potency,[2],inactive
same,Potency,[3],inactive
same,Potency,[4],44.7 µM (active)
CCOC(=O)c1ccc2[nH]cc(C(C)=O)c(=O)c2c1,Potency,[1],inactive
same,Potency,[2],inactive
same,Potency,[3],inactive
CCCCn1nnnc1C(c1cc2ccccc2o1)N1CCCCC1 (stereo not drawn),Potency,[1],inactive
same,Potency,[3],inactive
CCCCN1C(=O)/C(=C/C=C2/CC(C)(C)CN2C)SC1=S,Potency,[1],inactive
same,Potency,[3],inactive
O=C(O)c1cc(Cl)ccc1-c1ccc(/C=C/c2cc(C(F)(F)F)[nH]c(=O)n2)o1,Potency,[5],inactive
same,Potency,[1],inactive
same,Potency,[2],inactive
same,"activity change, negative = inhibition",[3],144% [at 30.8 µM]
same,Potency,[4],12.6 µM (active)
Fc1ccc(Nc2cncc(-c3ccsc3)c2)cc1Cl,Potency,[1],75.7 µM (active)
same,Potency,[3],inactive
COc1cccc(/C(O)=C/c2nc3ccc(C(=O)NCCc4ccc(Cl)cc4)cc3[nH]c2=O)c1,Potency,[5],inactive
same,Potency,[1],inactive
same,Potency,[2],inactive
same,Potency,[3],inactive
CCOCCCNc1nc2c(C)cccn2c(=O)c1/C=C1\SC(=S)N(CC(C)C)C1=O,Potency,[1],inactive
same,Potency,[3],inactive
CCNc1ncc2nc(-c3cccs3)c(=O)n(CCC#N)c2n1,"activity change, negative = inhibition",[6],-3.58%
same,Potency,[7],3.16 µM (active)
same,"activity change, negative = inhibition",[8],-2.96%
same,outcome,[9],inactive
same,Potency,[10],> 9.22 µM
same,Potency,[11],> 46 µM
same,Potency,[12],inactive
same,Potency,[13],6.31 µM (active)
same,outcome,[14],inactive
same,Potency,[15],1.26 µM (active)
same,Potency,[16],inactive
same,Potency,[1],inactive
same,Potency,[2],inactive
O=C1OC(c2ccccc2)(c2ccccc2)c2ccccc21,Potency,[1],inactive
same,"activity change, negative = inhibition",[3],2.72% [at 30.8 µM]
Cc1cc(/C=C2\SC(=S)N(Cc3ccco3)C2=O)c(C)n1-c1cccnc1,Potency,[5],25.9 µM (active)
same,Potency,[1],inactive
same,Potency,[2],84.9 µM (active)
same,Potency,[3],inactive
COc1ccc(C(=O)Nc2nc(-c3ccc([N+](=O)[O-])cc3)c(-c3ccc(OC)cc3)s2)cc1,Potency,[5],inactive
same,Potency,[1],inactive
same,Potency,[2],inactive
same,Potency,[3],inactive
CCOc1ccc(C(=O)CCc2nc3ccccc3s2)cc1,Potency,[1],inactive
same,"activity change, negative = inhibition",[3],-7.41% [at 30.8 µM]
Cc1c2ccccc2nc2c(F)c(NCCO)c(F)c(F)c12,Potency,[5],8.19 µM (active)
same,Potency,[1],inactive
same,Potency,[2],inactive
same,Potency,[3],inactive
COC(=O)c1ccccc1-c1c2ccc(=N)cc-2oc2cc(N)ccc12,Potency,[1],inactive
same,Potency,[3],inactive
COC(=O)c1cc2ccccc2n1S(=O)(=O)c1ccccc1,Potency,[1],inactive
same,Potency,[3],inactive
CCOc1ccc(-c2nn(-c3ccccc3)cc2/C=C2\SC(=S)N(C3CCS(=O)(=O)C3)C2=O)cc1 (stereo not drawn),Potency,[1],inactive
same,Potency,[3],inactive
Cc1ccc2c(c1)N(Cc1cccc(F)c1)C(=O)C(C)O2 (stereo not drawn),Potency,[1],inactive
same,Potency,[3],inactive
CC[n+]1c(/C=C/C=C/N(C(C)=O)c2ccccc2)sc2ccccc21,Potency,[1],84.9 µM (active)
same,Potency,[3],inactive
COc1cccc(Nc2ncc3nc(-c4ccc(F)cc4)c(=O)n(CCC#N)c3n2)c1,Potency,[17],> 11.4 µM
same,Potency,[7],3.98 µM (active)
same,"activity change, negative = inhibition",[8],-6.29%
same,outcome,[9],inactive
same,Potency,[10],> 9.22 µM
same,Potency,[11],> 46 µM
same,Potency,[12],inactive
same,Potency,[18],inactive
same,Potency,[13],3.16 µM (active)
same,outcome,[14],inactive
same,Potency,[1],inactive
same,Potency,[2],inactive
CN(C)c1ncc2nc(CCc3ccccc3)c(=O)n(-c3ccccc3)c2n1,Potency,[17],> 11.4 µM
same,Potency,[7],0.794 µM (active)
same,"activity change, negative = inhibition",[8],12.7%
same,outcome,[9],inactive
same,Potency,[10],> 9.22 µM
same,Potency,[11],> 46 µM
same,Potency,[12],inactive
same,Potency,[13],6.31 µM (active)
same,outcome,[14],inactive
same,Potency,[1],inactive
same,Potency,[2],inactive
O=[N+]([O-])/C=C/c1cn(Cc2ccc(Cl)cc2)c2ccccc12,Potency,[1],inactive
same,Potency,[3],inactive
